# Measured values published in PubChem BioAssay AID1259343 (VanderVen Lab, College of Veterinary Medicine, Cornell …, 2017).
# Among all 6,200 compounds or so, about 2,900 (47%) were called active. Cut-off read from the data, not from the text of the source: active = inhibition above about 50%; inactive = the rest. The set was probably picked from earlier hits. The list shows a part of the results.
# Experiment: Mycobacterium tuberculosis growth inhibition, primary screen (AID 1259343)
# Settings: inhibition: at 10 µM, stronger effect = higher value; outcome: 10 uM
row,SMILES,inhibition
1,CNC(=O)COc1ccc(Oc2ccc(C)cc2)cc1,25.8% (inactive)
2,CC(C)c1nc(CNc2nccc(CCC(F)(F)F)n2)cs1,94.8% (active)
3,CCOC(=O)C(CC)Sc1nnc(NC(=O)c2ccc(Br)cc2)s1 (centres undefined),91.5% (active)
4,Cc1cc(C(=O)NCCc2ccc(Cl)cc2)c(C)o1,88.2% (active)
5,COc1ccc(N2COc3cc4c(cc3C2)OCO4)cc1,87.2% (active)
6,COc1c(O)cc(O)cc1O,19.6% (inactive)
7,CN1C(=CC=NNc2nc3ccccc3s2)C(C)(C)c2ccccc21,97% (active)
8,c1ccc(CNc2nc(-c3ccccc3)nc3ccccc23)cc1,-8.46% (inactive)
9,CCc1ccc(CNC(=O)c2cc(C)sc2C)s1,54.8% (active)
10,Cc1ccc(C)c(-c2cc(C(=O)NCCC(=O)NCc3ccc(F)cc3)no2)c1,71.3% (active)
11,O=C1CC(=O)N2C(c3ccccc3)=CSC2(OCCS)N1 (centres undefined),-5.38% (inactive)
12,O=C(Nc1ccccc1)C1CSCN1S(=O)(=O)c1ccc(Cl)cc1C(F)(F)F (centres undefined),-4.72% (inactive)
13,C=Cc1ccc(Cn2c(C)c(C(=O)Nc3ccc(OC)c(OC)c3)sc2=O)cc1,-5.14% (inactive)
14,COc1ccc(NC(=O)N(Cc2ccco2)C(C)c2nc3ccccc3c(=O)n2-c2ccccc2)cc1 (centres undefined),-7.33% (inactive)
15,C(=Nn1c(-c2ccc3c(c2)OCCO3)csc1=NCCc1ccccc1)c1ccccn1,30.9% (inactive)
16,Cc1ccc(-c2ccc(C3=CC(C)(C)OC3=O)cc2)cc1,43.7% (inactive)
17,CNS(=O)(=O)c1ccc2c(c1)CCN2C(=O)c1ccc(F)cc1F,32% (inactive)
18,CCc1ccc(CNC(=O)Nc2ccc(C#N)cc2)s1,56.1% (active)
19,C#CCN(CC=C)C(=O)c1cc(COc2cccc(C(F)(F)F)c2)on1,26.3% (inactive)
20,COc1ccc2c(=O)c3c(oc2c1)C(=O)N(c1nccs1)C3c1ccccc1 (centres undefined),11.9% (inactive)
21,COc1ccc(-c2noc(Cn3ccc4cccnc43)n2)cc1,81.3% (active)
22,CCOC(=O)C1(CCOc2ccccc2)CCN(Cc2nc(C(C)C)cs2)CC1,inactive
23,CC(C)c1ccc(-n2[nH]nnc2=S)cc1,70.6% (active)
24,Cc1noc(CNC(C)(C)Cc2ccc(Br)cc2)n1,-9.14% (inactive)
25,Clc1cccc(-c2ccc3nnc(Cl)nc3c2)c1,101% (active)
26,CC1=NOC(C(=O)Nc2ccccc2OCCCc2ccccc2)C1 (centres undefined),55.6% (active)

row,SMILES,inhibition
1,Cc1nc(C)c(Cc2ccccc2Cl)c(N2CCN(C(=O)c3cccc(Br)c3)CC2)n1,29.3% (inactive)
2,NC(CCCc1ccccc1)c1ccccc1 (centres undefined),15.7% (inactive)
3,CCc1cc(=O)[nH]c(-n2nc(C)cc2NC(=O)c2cc(OC)c(OC)c(OC)c2)n1,-22.3% (inactive)
4,CCc1ccc(N2C(=O)C3N=NN(Cc4ccccc4C)C3C2=O)cc1 (centres undefined),76.5% (active)
5,CC(C)c1ccc(O)c(NC(=S)NC(=O)c2cncc(Br)c2)c1,99.5% (active)
6,CCCCNC(=S)N(C)N=Cc1sccc1C,29% (inactive)
7,CC1CC1C(=O)Nc1ccc(-n2nccc2C(F)(F)F)cc1 (centres undefined),40% (inactive)
8,Cc1cc(Cl)ccc1OCc1ccc(C(N)=O)cc1,68.2% (active)
9,CCOc1ccc(NC(=O)Cc2ccc(C)s2)cc1,59.7% (active)
10,NC(=O)c1ccc(OCc2cc(Cl)c3c(c2)OCO3)cc1,35.7% (inactive)
11,CNC(=O)NC(=O)COc1ccc(-c2ccccc2)cc1Cl,40.5% (inactive)
12,O=[N+]([O-])c1ccccc1NN=C1CCCCc2ccccc21,5.1% (inactive)
13,C=C1/C(=N\OC(=O)Nc2ccc(C)cc2)CC2CC1C2(C)C (centres undefined),86.8% (active)
14,N#Cc1c(C(F)(F)F)cc(=O)n2c1[nH]c1ccccc12,101% (active)
15,CC(NC(=O)NC(=O)N(C1CCCCC1)S(C)(=O)=O)C1CC2CCC1C2 (centres undefined),79.8% (active)
16,C=CCOc1ccc(/C=N\O)cc1Cl,86.2% (active)
17,CN(Cc1ccsc1)C(=O)c1cccc2c(=O)c3ccccc3[nH]c12,43.6% (inactive)
18,CC12CCC3C(=CCc4cc(O)ccc43)C1CCC2=O (centres undefined),43.2% (inactive)
19,OC(c1cccc(F)c1)c1ncc(-c2ccc(C(F)(F)F)cc2)[nH]1 (centres undefined),19% (inactive)
20,Cc1ccc(-c2cc(C(=O)N(CCN(C)C)Cc3ccccc3)n(-c3ccccc3)n2)cc1C,27.2% (inactive)
21,Cc1ccc(CC(=O)Nc2ccccc2OC2CCCC2)s1,10.8% (inactive)
22,COc1cc(OC)c(C2=CCN(C(=O)CC3CCCC3)CC2)c(OC)c1,5.97% (inactive)
23,CCCCc1oc2ccccc2c1C1NC(=O)c2ccccc2N1 (centres undefined),10.5% (inactive)
24,CCCCCC12CCC(CC(=O)O)(CC1)CC2,70.4% (active)
25,CC(=O)c1cccc(CN2CCC(C(=O)Nc3ccc(Oc4ccccc4F)cc3)CC2)c1,inactive
26,CC1CCN(S(=O)(=O)NCCc2ccccc2F)CC1,82.6% (active)

row,SMILES,inhibition
1,CC(C)CCn1c(SCC(=O)NC(C)(C)C)nc2cc(Cl)ccc2c1=O,88.4% (active)
2,O=C(N1CCC(Cc2ccc(-c3ccccc3)cc2)CC1)C(F)(F)C(F)F,39.3% (inactive)
3,O=C(Nc1ccc(Cl)c(Cl)c1)Nc1ccc(I)cc1F,-10.8% (inactive)
4,CC(=O)c1ccc(OC(=O)COc2cccc(OCCC(C)C)c2)cc1,67.6% (active)
5,CC(C)(C)c1nnc(NC(=O)c2cc(C(F)(F)F)cc(C(F)(F)F)c2)s1,96% (active)
6,CCOC(=O)c1nn(-c2ccccc2)c(=O)cc1NC(=O)c1ccc(C(C)(C)C)cc1,-13.4% (inactive)
7,N[C@H](C(=O)O)[C@@H]1CC(Cl)=NO1,91.8% (active)
8,Cc1cccc(C)c1-n1nnnc1SC(C)C(=O)NC(=O)NC1CCCCC1 (centres undefined),81.5% (active)
9,Cc1ccccc1OCC(=O)Nc1ccc(-n2ccnc2)cc1C(F)(F)F,8.11% (inactive)
10,NC(=O)c1ccc(CSCc2cccc(F)c2)cc1,19.5% (inactive)
11,CN(C)CCCNc1cc(C(C)(C)C)nc2c(-c3ccccc3)cnn12,74% (active)
12,CCN1CCc2c(sc(NC(=O)C3CC3)c2-c2nc3ccccc3s2)C1,36% (inactive)
13,CN(c1ccccc1)S(=O)(=O)c1cccc(NC(=O)C2CC2)c1,95% (active)
14,O=C(N=C1N=C2N=CC=CN2Cc2ccccc21)Nc1ccc(Cl)c(Cl)c1,88% (active)
15,CCCCOC(=O)c1ccc(N/C=C(\C#N)c2nc(C3CC3)cs2)cc1,79.1% (active)
16,CN(C)C(CNC(=O)c1ccc(C(F)(F)F)cc1)c1c(F)cccc1Cl (centres undefined),8.7% (inactive)
17,COc1cc(C=NOCc2cccc3ccccc23)ccc1OC(F)F,52.4% (active)
18,CNC(=S)NN=C(C)c1ccc(Cl)s1,47.3% (inactive)
19,COCc1ccccc1CNC(=O)CN1CCC(C)Sc2ccccc21 (centres undefined),-20.7% (inactive)
20,Cc1oc(-n2cccc2)c(C#N)c1C(=O)OCc1cc(=O)n2c(C)csc2n1,-7.14% (inactive)
21,Cc1nc(C)c(CN2CCC(C(=O)Nc3ccc(-n4cccn4)cc3)CC2)nc1C,83.6% (active)
22,Nc1ccc(N=Nc2ccccc2)c(N)n1,93.8% (active)
23,COc1ccc(CCC(=O)Nc2cc(C)nn2-c2nc(C)cc(=O)[nH]2)cc1,101% (active)
24,NC1=NC(c2cccc(Cl)c2)n2c(nc3ccccc32)N1 (centres undefined),56.7% (active)
25,CN(Cc1ccc(C(N)=O)cc1)c1cccc(F)c1C#N,13.8% (inactive)
26,Cc1ccc(-c2cc(C(=O)O)n3nc(C(C)(C)C)cc3n2)cc1,103% (active)

row,SMILES,inhibition
1,NC(=S)NN=Cc1c[nH]c2ccccc12,inactive
2,NCC(=O)Nc1ccc(-n2nc(C(F)(F)F)cc2-c2ccc3c(ccc4ccccc43)c2)cc1,73.5% (active)
3,CCCc1cc(NCC2CCCO2)n2nc(C)c(-c3ccccc3)c2n1 (centres undefined),39.6% (inactive)
4,CC(C)OC(=O)c1cn(-c2ccc(F)cc2)c(=O)c2ccccc12,80.8% (active)
5,COc1ccc(CC(=O)Nc2cc(C)nn2-c2nc(C)cc(=O)[nH]2)cc1OC,99% (active)
6,CCCc1cc(Nc2ccc(NC(C)=O)cc2)n2ncc(-c3ccccc3)c2n1,-6.07% (inactive)
7,COC(=O)Nc1cccc(C(=O)N2CCC(C)C3CCCCC32)c1 (centres undefined),27.1% (inactive)
8,c1ccc2c(c1)oc1c(NC3CCCCCC3)ncnc12,102% (active)
9,O=C1CCC(C(=O)Nc2ccc(F)c(-n3cccc3)c2)CN1 (centres undefined),68.1% (active)
10,COc1ccccc1-c1c(C)[nH]n2c(=O)cc(-c3ccc([N+](=O)[O-])cc3)nc12,77.8% (active)
11,Clc1ccc(CSc2ncccn2)cc1,55.1% (active)
12,Cc1cccc(CN2CCN(Cc3ccc(Cl)c(F)c3)CC2=O)c1,6.7% (inactive)
13,Cc1cc(O)c(CN2CCOCC2)c2c1C(=O)/C(=C/c1cc3cc(Br)ccc3o1)O2,45.4% (inactive)
14,Cc1ccc(OC(C)C(=O)Nc2ccc3c(c2)CCC3)cc1 (centres undefined),1.9% (inactive)
15,O=C1NC(c2sc3ccccc3c2Cl)Nc2ccccc21 (centres undefined),28.9% (inactive)
16,CNC(=S)Nc1ccc(N2CCOCC2)cc1,101% (active)
17,Cc1nn2c(NCCOCCO)cc(C(C)(C)C)nc2c1-c1ccccc1Cl,19.6% (inactive)
18,O=C(c1scc2c1CCCC2)N1CCCC1,16.9% (inactive)
19,Cc1nnsc1C(=O)Nc1ccc(C(=O)OC2CCCC2)cc1,-6.8% (inactive)
20,Brc1ccc(NCc2ccsc2)cc1,47.5% (inactive)
21,FC(F)(F)c1ccccc1CCNc1nncc(-c2ccccc2)n1,-20% (inactive)
22,CC(C)Cn1ccnc1NC(=O)c1cccc(C(F)(F)F)c1,52.5% (active)
23,CC(NC(=O)c1cnsn1)c1cccc(Cl)c1 (centres undefined),42.3% (inactive)
24,Nc1nccnc1C(=O)Nc1ccc(SC2CCCC2)cc1,80% (active)
25,Cc1csc(NC(=O)c2ccc(COc3cccc4c3OC(C)(C)C4)cc2)n1,92.8% (active)
26,CCc1ccc(NCC(=O)Nc2ccc(I)cc2C)cc1,53.6% (active)
